The record followed here is publication PMC7862700, “An all-to-all approach to the identification of sequence-specific readers for epigenetic DNA modifications on cytosine”.

Experiment in all cases: DAPPL (digital affinity profiling via proximity ligation, sequencing); 10 mM Tris-HCl pH 7.5, 50 mM NaCl, 1 mM DTT, 4% glycerol, room temperature, 30 min; GST-TFs on glutathione beads, 16-mer random dsDNA library, 0.1% formaldehyde crosslink after washing; high values mean tight binding
Assay [1] deals with T1, FLI1 (Homo sapiens, UniProt Q01543 1-452).
T1 sequence: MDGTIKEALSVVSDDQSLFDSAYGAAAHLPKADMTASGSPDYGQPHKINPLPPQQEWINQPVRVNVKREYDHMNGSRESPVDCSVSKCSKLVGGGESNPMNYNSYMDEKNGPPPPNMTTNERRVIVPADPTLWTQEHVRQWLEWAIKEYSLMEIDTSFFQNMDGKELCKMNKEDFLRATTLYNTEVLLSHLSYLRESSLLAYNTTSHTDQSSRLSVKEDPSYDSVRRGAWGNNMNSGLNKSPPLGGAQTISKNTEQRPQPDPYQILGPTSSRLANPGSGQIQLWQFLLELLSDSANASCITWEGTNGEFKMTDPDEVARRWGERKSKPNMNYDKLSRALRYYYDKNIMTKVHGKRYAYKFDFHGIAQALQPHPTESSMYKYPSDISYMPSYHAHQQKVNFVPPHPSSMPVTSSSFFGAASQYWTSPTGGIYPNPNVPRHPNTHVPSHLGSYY
The following applies: protein: recombinant; tags: N-terminal GST; dsDNA, one strand shown. The method in brief:
(§1)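 Each value of binding signal is a hexamer's read frequency for a factor divided by the same hexamer's frequency in the tag-only sample. Barcoded, bead-captured GST fusions of human transcription factors made in yeast were pooled with that sample and incubated with 200 nmole of a random double-stranded 16-mer DNA library in Tris/NaCl/DTT/glycerol buffer at room temperature for 30 min. Washing, 0.1% formaldehyde crosslinking, proximity ligation, PCR and Illumina NextSeq500 sequencing followed.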

Assay [2] has as its target T2, ELK1 (Homo sapiens, UniProt P19419 1-428).
T2 sequence: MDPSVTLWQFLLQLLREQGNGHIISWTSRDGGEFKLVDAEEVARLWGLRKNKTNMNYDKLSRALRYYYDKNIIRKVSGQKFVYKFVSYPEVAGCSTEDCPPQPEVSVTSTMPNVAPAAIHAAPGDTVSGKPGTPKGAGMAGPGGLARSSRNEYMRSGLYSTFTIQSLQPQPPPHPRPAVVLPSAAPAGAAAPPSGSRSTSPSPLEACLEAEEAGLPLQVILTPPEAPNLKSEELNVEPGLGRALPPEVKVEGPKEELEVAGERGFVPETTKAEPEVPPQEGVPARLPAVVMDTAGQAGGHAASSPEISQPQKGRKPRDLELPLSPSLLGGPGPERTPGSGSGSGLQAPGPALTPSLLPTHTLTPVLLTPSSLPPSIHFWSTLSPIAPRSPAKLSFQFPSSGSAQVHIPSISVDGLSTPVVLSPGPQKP
To be noted: protein: recombinant; tags: N-terminal GST; dsDNA, one strand shown. The method in brief:
as §1

The target of assay [3] is T3, GABPA (Homo sapiens, UniProt Q06546 1-454).
T3 sequence: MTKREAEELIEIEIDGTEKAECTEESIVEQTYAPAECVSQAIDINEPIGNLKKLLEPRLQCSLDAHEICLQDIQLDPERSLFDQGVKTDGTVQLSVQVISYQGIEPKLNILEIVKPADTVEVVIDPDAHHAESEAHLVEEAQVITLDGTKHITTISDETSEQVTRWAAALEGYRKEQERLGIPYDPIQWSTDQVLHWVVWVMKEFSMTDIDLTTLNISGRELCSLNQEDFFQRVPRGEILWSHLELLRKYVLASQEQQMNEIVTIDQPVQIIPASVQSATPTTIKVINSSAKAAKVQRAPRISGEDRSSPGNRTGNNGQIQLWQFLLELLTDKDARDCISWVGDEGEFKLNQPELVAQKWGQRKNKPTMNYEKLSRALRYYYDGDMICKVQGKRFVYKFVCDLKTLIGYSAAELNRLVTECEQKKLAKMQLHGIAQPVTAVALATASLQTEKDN
The following applies: protein: recombinant; tags: N-terminal GST; dsDNA, one strand shown. The method in brief: as §1

Assay [4] concerns the target T4, ERG (Homo sapiens, UniProt P11308 1-479).
T4 sequence: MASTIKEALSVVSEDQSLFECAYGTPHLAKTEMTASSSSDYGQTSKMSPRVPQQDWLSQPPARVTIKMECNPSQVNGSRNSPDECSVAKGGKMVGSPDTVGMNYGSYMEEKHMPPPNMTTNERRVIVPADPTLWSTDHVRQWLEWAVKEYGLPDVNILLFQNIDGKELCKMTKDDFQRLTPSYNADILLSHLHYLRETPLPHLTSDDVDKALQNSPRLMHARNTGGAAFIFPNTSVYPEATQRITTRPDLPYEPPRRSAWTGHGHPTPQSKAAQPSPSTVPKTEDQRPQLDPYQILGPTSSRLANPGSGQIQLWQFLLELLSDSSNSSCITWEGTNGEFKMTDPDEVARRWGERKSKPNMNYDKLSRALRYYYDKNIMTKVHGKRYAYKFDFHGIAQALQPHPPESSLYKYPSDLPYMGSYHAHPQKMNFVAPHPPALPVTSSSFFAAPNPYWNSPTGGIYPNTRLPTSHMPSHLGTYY
To be noted: protein: recombinant; tags: N-terminal GST; dsDNA, one strand shown. The method in brief:
as §1

Assay [5] addresses ELF1 (Homo sapiens, UniProt P32519 1-619). To be noted: protein: recombinant; tags: N-terminal GST; dsDNA, one strand shown. Summed up: as §1
The target of assay [6] is T5, EHF (Homo sapiens, UniProt Q9NZC4 1-300).
T5 sequence: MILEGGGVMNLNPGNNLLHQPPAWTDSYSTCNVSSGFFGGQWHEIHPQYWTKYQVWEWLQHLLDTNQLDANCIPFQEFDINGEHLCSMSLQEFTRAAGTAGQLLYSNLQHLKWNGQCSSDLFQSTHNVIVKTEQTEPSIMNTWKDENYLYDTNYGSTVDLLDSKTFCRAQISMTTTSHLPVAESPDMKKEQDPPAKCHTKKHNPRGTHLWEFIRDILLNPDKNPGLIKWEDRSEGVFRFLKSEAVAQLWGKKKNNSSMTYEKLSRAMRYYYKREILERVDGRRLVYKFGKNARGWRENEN
To be noted: protein: recombinant; tags: N-terminal GST; dsDNA, one strand shown. Summed up:
as §1

The target in assay [7] is SPI1 (Homo sapiens, UniProt P17947 1-270). To be noted: protein: recombinant; tags: N-terminal GST; dsDNA, one strand shown. The method in brief: as §1
For assay [8], the target named is SPIB (Homo sapiens, UniProt Q01892 1-262). The following applies: protein: recombinant; tags: N-terminal GST; dsDNA, one strand shown. Summed up:
as §1

The target in assay [9] is T6, ELK3 (Homo sapiens, UniProt P41970 1-407).
T6 sequence: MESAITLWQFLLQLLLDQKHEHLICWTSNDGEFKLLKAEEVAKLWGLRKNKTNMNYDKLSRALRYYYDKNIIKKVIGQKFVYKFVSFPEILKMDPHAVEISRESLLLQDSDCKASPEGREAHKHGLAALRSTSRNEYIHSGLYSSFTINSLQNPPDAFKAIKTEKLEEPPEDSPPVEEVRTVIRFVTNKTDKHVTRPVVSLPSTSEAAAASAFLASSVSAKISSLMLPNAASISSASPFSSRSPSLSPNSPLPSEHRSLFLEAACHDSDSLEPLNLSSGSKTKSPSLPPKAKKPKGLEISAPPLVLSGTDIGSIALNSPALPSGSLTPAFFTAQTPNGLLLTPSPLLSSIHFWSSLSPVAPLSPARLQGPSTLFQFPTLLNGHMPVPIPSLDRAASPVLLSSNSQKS
To be noted: protein: recombinant; tags: N-terminal GST; dsDNA, one strand shown. The method in brief: as §1

Assay [10] concerns the target T7, FEV (Homo sapiens, UniProt Q99581 1-238).
T7 sequence: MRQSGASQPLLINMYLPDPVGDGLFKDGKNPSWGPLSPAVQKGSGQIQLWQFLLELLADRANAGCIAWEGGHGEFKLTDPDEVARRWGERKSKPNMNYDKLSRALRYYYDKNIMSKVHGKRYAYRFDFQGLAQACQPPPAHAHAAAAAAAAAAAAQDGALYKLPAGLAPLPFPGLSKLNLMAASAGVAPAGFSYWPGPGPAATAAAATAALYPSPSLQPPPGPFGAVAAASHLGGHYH
The following applies: protein: recombinant; tags: N-terminal GST; dsDNA, one strand shown. The method in brief: as §1

Assay [11] concerns the target ETV5 (Homo sapiens, UniProt P41161 1-510). To be noted: protein: recombinant; tags: N-terminal GST; dsDNA, one strand shown. The method in brief:
as §1

Assay [12] deals with HSF1 (Homo sapiens, UniProt Q00613 1-529). The following applies: protein: recombinant; tags: N-terminal GST; chain copies: 3; dsDNA, one strand shown. The method in brief: as §1
Sequence of HSF1 (Q00613 whole entry): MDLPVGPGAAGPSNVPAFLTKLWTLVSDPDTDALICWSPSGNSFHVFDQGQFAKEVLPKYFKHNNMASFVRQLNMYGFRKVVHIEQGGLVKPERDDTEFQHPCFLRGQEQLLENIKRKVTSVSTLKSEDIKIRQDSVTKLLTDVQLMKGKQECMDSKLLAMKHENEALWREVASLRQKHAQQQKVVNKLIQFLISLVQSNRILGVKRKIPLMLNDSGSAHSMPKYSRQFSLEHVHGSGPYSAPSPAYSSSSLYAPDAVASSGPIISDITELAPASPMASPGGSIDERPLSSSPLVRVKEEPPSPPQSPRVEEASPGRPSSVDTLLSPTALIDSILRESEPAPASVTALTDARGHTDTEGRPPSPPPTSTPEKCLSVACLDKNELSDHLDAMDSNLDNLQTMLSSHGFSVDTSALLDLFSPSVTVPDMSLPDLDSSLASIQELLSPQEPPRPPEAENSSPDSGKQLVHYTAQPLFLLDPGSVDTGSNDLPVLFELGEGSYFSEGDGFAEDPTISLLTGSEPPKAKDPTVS
In assay [13] the target is T8, SPIC (Homo sapiens, UniProt Q8N5J4 1-248).
T8 sequence: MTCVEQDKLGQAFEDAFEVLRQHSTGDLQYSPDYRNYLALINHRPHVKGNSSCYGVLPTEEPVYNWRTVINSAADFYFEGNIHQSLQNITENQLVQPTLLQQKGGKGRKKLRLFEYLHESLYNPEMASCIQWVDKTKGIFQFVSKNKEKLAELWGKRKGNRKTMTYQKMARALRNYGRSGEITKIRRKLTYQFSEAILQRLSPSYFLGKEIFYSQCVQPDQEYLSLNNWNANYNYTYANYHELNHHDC
The following applies: protein: recombinant; tags: N-terminal GST; dsDNA, one strand shown. The method in brief: as §1

For assay [14], the target named is ELF4 (Homo sapiens, UniProt Q99607 1-663). The following applies: protein: recombinant; tags: N-terminal GST; dsDNA, one strand shown. Summed up:
as §1

Assay [15] addresses T9, ELK4 (Homo sapiens, UniProt P28324-2 1-405).
T9 sequence: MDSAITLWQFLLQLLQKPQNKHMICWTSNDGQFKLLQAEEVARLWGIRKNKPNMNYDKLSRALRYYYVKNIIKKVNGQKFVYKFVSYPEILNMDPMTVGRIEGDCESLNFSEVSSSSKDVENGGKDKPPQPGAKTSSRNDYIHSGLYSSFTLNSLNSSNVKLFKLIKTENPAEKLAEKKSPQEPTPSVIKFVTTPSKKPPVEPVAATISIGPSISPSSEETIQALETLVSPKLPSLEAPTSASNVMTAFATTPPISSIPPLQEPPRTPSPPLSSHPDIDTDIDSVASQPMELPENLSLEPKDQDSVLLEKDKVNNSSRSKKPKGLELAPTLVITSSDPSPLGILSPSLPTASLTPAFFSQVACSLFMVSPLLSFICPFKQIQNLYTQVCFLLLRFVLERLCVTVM
The following applies: protein: recombinant; tags: N-terminal GST; dsDNA, one strand shown. The method in brief:
as §1

Assay [16] deals with T10, ETV2 (Homo sapiens, UniProt O00321 1-342).
T10 sequence: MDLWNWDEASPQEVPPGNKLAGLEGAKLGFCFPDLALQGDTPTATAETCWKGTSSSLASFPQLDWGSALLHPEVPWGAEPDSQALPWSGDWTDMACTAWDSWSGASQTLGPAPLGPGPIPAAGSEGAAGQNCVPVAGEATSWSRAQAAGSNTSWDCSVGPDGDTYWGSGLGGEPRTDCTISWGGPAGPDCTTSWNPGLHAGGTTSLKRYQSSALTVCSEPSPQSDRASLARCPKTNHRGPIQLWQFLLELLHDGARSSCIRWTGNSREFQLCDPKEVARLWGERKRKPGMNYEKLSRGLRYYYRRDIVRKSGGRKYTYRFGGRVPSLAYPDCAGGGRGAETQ
To be noted: protein: recombinant; tags: N-terminal GST; dsDNA, one strand shown. The method in brief:
as §1

Assay [17] deals with T11, ELF3 (Homo sapiens, UniProt P78545 1-371).
T11 sequence: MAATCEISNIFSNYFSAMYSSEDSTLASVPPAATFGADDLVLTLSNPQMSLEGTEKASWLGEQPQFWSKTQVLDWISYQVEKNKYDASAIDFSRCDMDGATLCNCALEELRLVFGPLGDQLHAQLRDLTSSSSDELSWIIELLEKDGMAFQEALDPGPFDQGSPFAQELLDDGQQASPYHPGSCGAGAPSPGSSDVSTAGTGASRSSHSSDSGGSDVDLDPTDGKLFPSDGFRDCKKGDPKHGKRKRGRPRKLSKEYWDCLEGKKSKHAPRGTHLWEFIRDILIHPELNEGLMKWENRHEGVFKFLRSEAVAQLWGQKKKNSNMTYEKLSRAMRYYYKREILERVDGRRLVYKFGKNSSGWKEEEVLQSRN
The following applies: protein: recombinant; tags: N-terminal GST; dsDNA, one strand shown. Summed up: as §1

Assay [18] concerns the target CRX (Homo sapiens, UniProt O43186 1-299). To be noted: protein: recombinant; tags: N-terminal GST; dsDNA, one strand shown. Summed up:
as §1

Assay [19] deals with ETV1 (Homo sapiens, UniProt P50549 1-477). The following applies: protein: recombinant; tags: N-terminal GST; dsDNA, one strand shown. The method in brief: as §1
Sequence of ETV1 (P50549 whole entry): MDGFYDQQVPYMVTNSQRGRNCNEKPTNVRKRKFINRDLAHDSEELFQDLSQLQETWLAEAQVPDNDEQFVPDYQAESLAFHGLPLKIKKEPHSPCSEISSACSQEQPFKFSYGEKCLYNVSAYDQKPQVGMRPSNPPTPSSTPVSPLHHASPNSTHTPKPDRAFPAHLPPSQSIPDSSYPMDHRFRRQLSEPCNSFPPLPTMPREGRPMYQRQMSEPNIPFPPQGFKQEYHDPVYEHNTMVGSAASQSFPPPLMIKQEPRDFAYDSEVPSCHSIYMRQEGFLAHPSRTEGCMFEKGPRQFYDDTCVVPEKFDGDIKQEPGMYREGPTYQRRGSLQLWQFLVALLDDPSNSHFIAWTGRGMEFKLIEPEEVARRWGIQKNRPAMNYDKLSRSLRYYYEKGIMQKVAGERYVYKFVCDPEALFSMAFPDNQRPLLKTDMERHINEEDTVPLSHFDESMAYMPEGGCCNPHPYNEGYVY

Sequence of ELF1 (P32519 whole entry): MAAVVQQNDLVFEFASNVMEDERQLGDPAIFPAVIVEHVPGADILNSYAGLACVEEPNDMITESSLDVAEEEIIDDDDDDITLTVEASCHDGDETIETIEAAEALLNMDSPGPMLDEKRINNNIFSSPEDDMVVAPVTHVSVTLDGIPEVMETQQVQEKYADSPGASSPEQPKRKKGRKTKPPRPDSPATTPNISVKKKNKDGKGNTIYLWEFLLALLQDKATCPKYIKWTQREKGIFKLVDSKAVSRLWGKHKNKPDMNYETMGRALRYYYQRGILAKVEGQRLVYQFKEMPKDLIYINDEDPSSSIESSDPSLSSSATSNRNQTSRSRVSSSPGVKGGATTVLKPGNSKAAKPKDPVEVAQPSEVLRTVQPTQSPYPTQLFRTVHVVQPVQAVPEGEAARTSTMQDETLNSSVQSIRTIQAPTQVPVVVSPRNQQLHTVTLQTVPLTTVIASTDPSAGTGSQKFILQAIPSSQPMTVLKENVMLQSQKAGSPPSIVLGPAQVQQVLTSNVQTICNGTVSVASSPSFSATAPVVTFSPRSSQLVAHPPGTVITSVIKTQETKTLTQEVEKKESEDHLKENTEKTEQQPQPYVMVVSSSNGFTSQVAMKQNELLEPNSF
Sequence of ETV5 (P41161 whole entry): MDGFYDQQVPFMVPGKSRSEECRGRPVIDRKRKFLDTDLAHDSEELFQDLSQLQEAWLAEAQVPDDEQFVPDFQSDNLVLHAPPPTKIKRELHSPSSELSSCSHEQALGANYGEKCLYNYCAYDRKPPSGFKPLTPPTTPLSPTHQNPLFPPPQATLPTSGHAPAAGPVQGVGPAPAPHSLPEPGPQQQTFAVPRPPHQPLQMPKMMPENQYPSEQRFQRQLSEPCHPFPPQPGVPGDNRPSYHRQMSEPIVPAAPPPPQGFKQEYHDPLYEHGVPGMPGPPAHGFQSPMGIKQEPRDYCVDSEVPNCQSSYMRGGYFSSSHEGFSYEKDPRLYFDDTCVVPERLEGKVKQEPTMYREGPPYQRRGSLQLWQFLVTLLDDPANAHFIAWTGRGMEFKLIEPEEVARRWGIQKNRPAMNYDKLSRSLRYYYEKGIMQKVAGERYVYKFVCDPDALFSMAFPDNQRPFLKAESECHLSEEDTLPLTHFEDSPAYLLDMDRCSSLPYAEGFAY
Sequence of CRX (O43186 whole entry): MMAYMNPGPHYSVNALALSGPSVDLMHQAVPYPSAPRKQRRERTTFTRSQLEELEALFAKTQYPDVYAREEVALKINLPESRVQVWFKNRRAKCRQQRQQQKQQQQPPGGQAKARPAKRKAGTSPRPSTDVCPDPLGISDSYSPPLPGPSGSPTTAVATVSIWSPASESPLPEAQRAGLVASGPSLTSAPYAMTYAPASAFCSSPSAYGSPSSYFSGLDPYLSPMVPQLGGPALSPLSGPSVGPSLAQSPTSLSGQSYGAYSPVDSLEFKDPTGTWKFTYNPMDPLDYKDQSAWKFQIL
Sequence of ELF4 (Q99607 whole entry): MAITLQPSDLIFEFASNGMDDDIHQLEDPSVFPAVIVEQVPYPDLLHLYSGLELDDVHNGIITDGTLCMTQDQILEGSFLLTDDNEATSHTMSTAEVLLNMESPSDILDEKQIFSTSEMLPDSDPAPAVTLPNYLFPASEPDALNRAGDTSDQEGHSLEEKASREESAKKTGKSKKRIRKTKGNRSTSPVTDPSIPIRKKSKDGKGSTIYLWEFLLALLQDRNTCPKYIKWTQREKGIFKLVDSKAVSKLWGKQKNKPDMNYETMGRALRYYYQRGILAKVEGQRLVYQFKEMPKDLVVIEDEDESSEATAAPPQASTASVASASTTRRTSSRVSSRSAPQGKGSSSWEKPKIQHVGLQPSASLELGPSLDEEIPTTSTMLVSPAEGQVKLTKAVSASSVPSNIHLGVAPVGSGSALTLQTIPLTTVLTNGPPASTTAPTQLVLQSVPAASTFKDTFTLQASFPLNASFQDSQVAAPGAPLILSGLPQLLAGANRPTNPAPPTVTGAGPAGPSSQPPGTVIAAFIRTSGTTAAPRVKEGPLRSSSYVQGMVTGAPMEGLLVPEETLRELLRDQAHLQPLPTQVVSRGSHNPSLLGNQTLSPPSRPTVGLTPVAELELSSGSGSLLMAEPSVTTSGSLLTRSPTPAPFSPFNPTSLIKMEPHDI
Sequence of SPIB (Q01892 whole entry): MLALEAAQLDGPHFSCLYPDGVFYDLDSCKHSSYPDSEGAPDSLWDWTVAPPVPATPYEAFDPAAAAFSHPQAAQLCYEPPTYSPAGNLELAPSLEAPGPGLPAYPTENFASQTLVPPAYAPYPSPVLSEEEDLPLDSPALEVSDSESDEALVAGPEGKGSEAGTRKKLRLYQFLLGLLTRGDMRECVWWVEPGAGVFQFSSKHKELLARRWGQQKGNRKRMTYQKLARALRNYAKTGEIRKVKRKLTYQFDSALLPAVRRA

In the case of CTTACT, the binding signal in assay [1] is 1.38 fold enrichment (6-mer frequency, TF over GST control); in [2], 1.31 fold enrichment (6-mer frequency, TF over GST control); in assay [3], 1.3 fold enrichment (6-mer frequency, TF over GST control); in assay [4], 1.27 fold enrichment (6-mer frequency, TF over GST control); in [5], 1.29 fold enrichment (6-mer frequency, TF over GST control); in [6], 1.34 fold enrichment (6-mer frequency, TF over GST control). Besides, the binding signal in [7] is 1.3 fold enrichment (6-mer frequency, TF over GST control); in [8], 1.27 fold enrichment (6-mer frequency, TF over GST control); in [9], 1.34 fold enrichment (6-mer frequency, TF over GST control); in [10], 1.17 fold enrichment (6-mer frequency, TF over GST control); in assay [11], 1.28 fold enrichment (6-mer frequency, TF over GST control); in assay [12], 1.34 fold enrichment (6-mer frequency, TF over GST control). Besides, the binding signal is 1.1 fold enrichment (6-mer frequency, TF over GST control) in [13]; 1.36 fold enrichment (6-mer frequency, TF over GST control) in assay [14]; 1.12 fold enrichment (6-mer frequency, TF over GST control) in [15]; 1.39 fold enrichment (6-mer frequency, TF over GST control) in [16]; 1.24 fold enrichment (6-mer frequency, TF over GST control) in assay [17]; 1.58 fold enrichment (6-mer frequency, TF over GST control) in assay [18]. Further, in assay [19], the binding signal is 1.23 fold enrichment (6-mer frequency, TF over GST control).
